PubChem BioAssay AID686979 (National Center for Advancing Translational Sciences (NCATS), 2013)
About 50,000 (12%) of roughly 420,000 compounds were called active. Roughly 26% stayed inconclusive and do not appear here. The list comes from a sample in which actives are over-represented; it also holds similar structures and randomly drawn compounds. Unmarked numbers belong to inactive results. The call rests on the fitted dose curve; in most records, active means well fitted inhibition curve with a large enough effect; inconclusive means small, poorly fitted or top-dose-only effect; inactive means flat fitted curve, though single readings scatter.

Experiment: qHTS for Inhibitors of human tyrosyl-DNA phosphodiesterase 1 (TDP1): qHTS in cells in presence of CPT; further: nearly all actives have a fitted effect of over 55% in size
Settings: chicken DT40 Tdp1-/-;hTDP1 cells + 20 nM CPT, ATP luminescence, 48 h; series mostly up to 46.2 µM; activity change, negative = growth inhibition: at the top concentration
How it was run: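 Chicken DT40 Tdp1-/- cells complemented with human TDP1, 400 cells/well, exposed to compounds plus 20 nM camptothecin for at least 48 h at 37 C; viability read as ATP content by CellTiter-Glo luminescence.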
On the % scale 0 is the no-effect control and ±100 the full control effect; potency means the concentration at half of the fitted maximal effect.

SMILES | activity change, negative = growth inhibition [%] | Potency
CC(=O)NC(=S)Nc1ccc(NC(=S)NC(=O)c2ccc([N+](=O)[O-])cc2)cc1 | 18.6 | –
Nc1c(-c2cccc(Cl)c2)cnn1-c1cccc([N+](=O)[O-])c1 | -19.7 | –
CCOC(=O)C1(O)CC(C)=NN1C(=O)c1cccc(Br)c1 (stereo not drawn) | 18.5 | –
CCCCOC(=O)Nc1nnc(CC(=O)NCc2ccccc2)s1 | 2.02 | –
O=C(Nc1ccc(OCC(=O)N2CCOCC2)cc1)c1cc(F)c(F)cc1Cl | -7.2 | –
CN(C)c1ccc(C(CNC(=O)c2ccc(F)cc2)c2c[nH]c3ccccc23)cc1 (stereo not drawn) | – | 18.4 µM (active)
CCOC(=O)N1CCN(S(=O)(=O)c2ccc(OC)cc2)CC1 | 0.194 | –
CCOc1ccc(C(=O)Nc2cc(Cl)ccc2-n2cncn2)cc1OC | 2.16 | –
COc1cc(NS(=O)(=O)c2ccc(NC(=O)c3ccc([N+](=O)[O-])cc3)cc2)ncn1 | -12.7 | –
CSc1nc2ccccc2cc1/C=C(\C#N)c1ccc(Cl)cc1Cl | -10.7 | –
COc1ccc(NC(=O)NC(C)c2c(-n3cccc3)sc(C)c2C)cc1OC (stereo not drawn) | – | 16.4 µM (active)
COC(=O)c1c(NC(=O)CN2CCN(S(=O)(=O)c3ccccc3[N+](=O)[O-])CC2)sc2c1CCC(C)C2 (stereo not drawn) | -7.69 | –
CC[n+]1c(C)n(-c2ccccc2)c2ccc(NC(C)=O)cc21 | – | 6.51 µM (active)
CC(C)Nc1nnc(SC(C)C(=O)N(C)C2CCCCC2)s1 (stereo not drawn) | -9.32 | –
N=C1c2ccccc2-c2ccccc21 | -0.123 | –
O=C(Nc1ccc2c(c1)OCCO2)C1CCCC1 | 16.2 | –
NS(=O)(=O)c1ccc(NC(=O)COC(=O)c2cc3ccccc3oc2=O)cc1 | -17.9 | –
COc1ccc(NS(=O)(=O)c2ccc(N3CCN(CCO)CC3)c([N+](=O)[O-])c2)cc1 | – | 9.2 µM (active)
O=C(O)CSCc1ccc(C(=O)O)o1 | -5.59 | –
COC(=O)C[C@H]1C[C@@H]2c3cc(N(C)C)ccc3O[C@@H]2[C@H](CO)O1 | 6.29 | –
O=C(CN1C(=O)NC2(CCCCC2)C1=O)N1CCN(C(=O)c2cccs2)CC1 | 9.19 | –

SMILES | activity change, negative = growth inhibition [%] | Potency
Cc1nn(-c2ccc(N3CCCCC3)nn2)c(C)c1CCC(=O)NCc1ccccc1F | -16 | –
O=C(NCCc1ccccc1)c1c[nH]c2ccc(F)cc2c1=O | 9.16 | –
Cc1cc(F)ccc1NC1(c2ccccc2)C(=O)c2ccccc2C1=O | 3.73 | –
O=C(NCc1cc(F)cc(C(F)(F)F)c1)C1CCC(=O)N(C2CCCC2)C1 (stereo not drawn) | -11.8 | –
COc1ccc(N(CC(=O)Nc2cccc3ccccc23)S(C)(=O)=O)c(OC)c1 | -13.2 | –
COc1ccccc1CNC(=O)c1cc(-c2cc(F)ccc2OC)n[nH]1 | -10.3 | –
COCCNC(=O)c1ccc(N2CCC3(CC2)OCCO3)c([N+](=O)[O-])c1 | -2.95 | –
CCOC(=O)c1cc(-c2ccccc2)n(-c2cccc(C(=O)Nc3cc(OC)cc(OC)c3)c2)c1C | -5.9 | –
Cn1c(=O)c2c(ncn2CC(COCc2ccccc2Cl)OCc2ccccc2Cl)n(C)c1=O (stereo not drawn) | – | 25.9 µM (active)
Cc1cc(C)n(-c2ccc3nncn3n2)n1 | 9.29 | –
Cc1ccc(S(=O)(=O)N2[C@@H](c3cccc4ccccc34)C(C(=O)O)=C[C@H]2C(C)(C)C)cc1 | 5.23 | –
Cc1cc(C)c(S(=O)(=O)c2cc(F)ccc2C)c(=O)[nH]1 | 2.26 | –
CCOc1ccc(S(=O)(=O)N/N=C(\C)c2ccc(Cl)c(Cl)c2Cl)cc1 | 1.94 | –
O=C(CCCCn1c(=O)c2ccccc2n(CC(=O)Nc2cccc(C(F)(F)F)c2)c1=O)NCc1ccc2c(c1)OCO2 | – | 18.4 µM (active)
CN1OC[C@@H]2CN(C(=O)c3cccc4ccccc34)[C@H](c3ccc(N4CCCCC4)cc3)C[C@@H]21 | -8.28 | –
CCCn1c(=NC(C)=O)c(C(=O)OCC)cc2c(=O)n3ccccc3nc21 | -16.3 | –
CCOC(=O)c1ccccc1NC(=O)c1c(N)n(C)c(=O)[nH]c1=O | -25.9 | –
CCOC(=O)CSc1nnc(CNc2ccc(F)cc2)o1 | -0.543 | –
O=C1OC(c2ccc(Cl)cc2)=N/C1=C\c1cccnc1 | -25.1 | –
COc1ccc(N2CCN(C(=O)C3CCN(S(=O)(=O)c4ccc(C)cc4)CC3)CC2)cc1 | -12.3 | –
CN(CC(=O)NCCc1ccc(S(N)(=O)=O)cc1)CC(=O)Nc1ccc(Cl)cc1 | 1.45 | –

SMILES | activity change, negative = growth inhibition [%] | Potency
C=CCN1C(=O)c2ccc(C(=O)N3CCC(C(=O)OCC)CC3)cc2C1=O | 1.36 | –
O=C(c1ccc(Cl)nc1)N1CCN(S(=O)(=O)c2ccc3c(c2)OCCO3)CC1 | -29.3 | –
N#Cc1cccc(NC(=O)COC(=O)c2ccccc2C(=O)c2ccc(Cl)c([N+](=O)[O-])c2)c1 | – | 20.6 µM (active)
CCCCN(CC)CCCNC(=O)CS(=O)(=O)Cc1nc(-c2cccc(OC)c2)oc1C | -24.7 | –
O=C(O)c1cc(S(=O)(=O)N(Cc2ccccc2)c2cccc(C(F)(F)F)c2)ccc1Cl | -1.49 | –
CC1=C(C(=O)Nc2ccccc2)C(c2ccc(C)cc2)n2nc(SCc3ccccc3C)nc2N1 (stereo not drawn) | 3.41 | –
CC(C)Cn1c(N2CCN(C(=O)/C=C/c3ccccc3)CC2)nc2ccccc21 | – | 18.4 µM (active)
Cc1ccc2c(O)c(Cc3ccccc3)c(=O)[nH]c2n1 | -7.61 | –
Cc1cc(Br)ccc1NC(=S)NC1CCCC1 | -25.2 | –
COc1ccc(CCNC(=O)c2cc(-c3ccc4c(c3)OCO4)on2)cc1OC | -10.1 | –
Cc1cc(Br)ccc1NC(=O)c1cnc(N2CCN(c3ccccn3)CC2)c2ccccc12 | – | 14.6 µM (active)
Cc1nc(N)sc1-c1ccccc1 | -0.668 | –
CC(=NNC(N)=O)C1CC2CCC1CC2 (stereo not drawn) | 1.34 | –
CC(C)Nc1nc(NCCOc2ccccc2Cl)c2sccc2n1 | – | 18.4 µM (active)
Cc1nc2nc[nH]n2c(=O)c1NC(=O)c1cccc(OCC(C)C)c1 | -5.85 | –
CCOc1ccc2c(c1)c(=O)c(S(=O)(=O)c1ccc(C)cc1)cn2CC | – | 18.4 µM (active)
CCn1c(C)nc2cc(C(=O)NNS(=O)(=O)c3ccc(C)cc3C)ccc21 | -15.2 | –
COC(=O)c1ccc(Cc2ccccc2)o1 | 3.76 | –
COC1=CC(=O)OC(C)(c2ccccc2)C1 (stereo not drawn) | -20 | –
CC(=O)Oc1c2c(c3c(c1CC=C(C)C)O[C@@]14C(=CC5CC1C(C)(C)OC4(C/C=C(\C)C(=O)O)C5=O)C3=O)OC(C)(CCC=C(C)C)C=C2 (stereo partly drawn) | – | 2.91 µM (active)
COc1cccc2c(O)cc(=O)n(C)c12 | -20.6 | –
